LASV entry inh = qHTS for Inhibitors of binding or entry into cells for Lassa Virus | 300,000 compounds, 1.2% hits | Lassa virus pseudotype entry inhibition, cell reporter | Potency, µM (highest dose often 37.9 µM), inactives show top-dose activity change, negative = inhibition, hits mostly inhibitors; calls by dose curve; tested in HEK293 cells; also: nearly all actives have a fitted effect of over 50% in size
Vaccinia Venus = qHTS for Stage-Specific Inhibitors of Vaccinia Orthopoxvirus: Venus Reporter Primary qHTS; Vaccinia virus Venus reporter expression, fluorescence; Potency, µM (top dose mostly 36.5 µM), for inactives: top-dose activity change, negative = inhibition, hits mostly inhibitors; 330,000 compounds, 0.46% hits; AID 720580, 2013; calls by dose curve; tested in A549 cells; also: nearly all actives have a fitted effect of over 30% in size
MARV entry inh = qHTS for inhibitors of binding or entry into cells for Marburg Virus; Potency, µM (series often up to 37.8 µM), without a hit: top-dose activity change, negative = inhibition, actives largely listed as inhibitors; AID 540276, 2011; Marburg virus pseudotyped entry inhibition, cell reporter; 300,000 compounds, 1.8% hits; calls by dose curve; tested in HEK293 cells
HCV inh = qHTS Assay for Inhibitors of Hepatitis C Virus (HCV); Huh7.5.1 HCVcc-Cre infection, luciferase reporter, 44 h; Potency, µM (series often up to 41.8 µM), without a hit: top-dose activity change, negative = inhibition, usual class: inhibitors; 340,000 compounds, 3.4% hits; active = well fitted inhibition curve with a large enough effect; inconclusive = small, poorly fitted or top-dose-only effect, or another doubt; inactive = no such curve, though single readings can be large or run the other way
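Luciferase read-out (15 sec integration) after a 15 min room-temperature substrate step quantifies HCVcc-Cre infection. Cells, 1,000 per well, had compound added 4 h post-plating, then virus at ~0.5 moi, and were cultured 44 h.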
Vaccinia mCherry = qHTS for Stage-Specific Inhibitors of Vaccinia Orthopoxvirus: mCherry Reporter Primary qHTS; Vaccinia virus mCherry reporter infection, fluorescence; Potency, µM (titrated, usually from 36.5 µM), for inactives: at the highest dose activity change, negative = inhibition, most hits filed as inhibitors; 310,000 compounds, 0.63% hits; calls by dose curve; tested in A549 cells; also: nearly all actives have a fitted effect of over 35% in size
FMDV antiviral = High Throughput Screening for Foot and Mouth Disease Virus Antivirals; 410,000 compounds, 1.2% hits; FMDV antiviral cell-based qHTS; AID 1159524, 2015; Potency, µM (series often up to 57.9 µM), for inactives: at the highest dose activity change, negative = inhibition, hits mostly inhibitors; calls by dose curve; tested in HEK293T cells; also: read-out not given here; nearly all actives have a fitted effect of over 45% in size
Starred values were filed as active, the others as inactive; [ ] = dose if it differs, or a comment. Rows were chosen to be rich in hits. Some 5.3% of all compounds tested hit in one or more screens of this group. % is scaled to controls: 0 for no effect and ±100 for the full control effect; potency is read from the fitted curve at half-maximal effect.

Results for CC1C(=O)N(Cc2cn(CC3CCCCC3)nn2)CCS(=O)(=O)N1Cc1ccc(-c2ccc(Cl)cc2)cc1 (centres undefined) ?
Vaccinia Venus: 11µM*; Vaccinia mCherry: inconclusive; FMDV antiviral: inconclusive

What do the screens show for `O=C(Cc1ccc(Cl)cc1)NO`?
Vaccinia Venus: -11%; Vaccinia mCherry: -23%

How did Cc1cccn2c(=O)c3cc(C#N)c(=NC(=O)c4ccccc4)n(Cc4ccco4)c3nc12 do in these assays?
LASV entry inh: inconclusive; Vaccinia Venus: inconclusive; MARV entry inh: inconclusive; HCV inh: 4µM*; Vaccinia mCherry: -20%; FMDV antiviral: -29%

How did S=C(NCC1(c2ccccc2)CCCC1)Nc1ccccc1 do in these assays?
HCV inh: 10µM*; FMDV antiviral: 0%

What do the screens show for `Cc1cc(C)cc(-n2c3ccc(NC(=O)Cc4cccc5ccccc45)cc3c(=O)n2C)c1`?
Vaccinia Venus: -27%; Vaccinia mCherry: 6%; FMDV antiviral: -6%

How did CCCc1c(-c2ccc(Cl)cc2)ncn1CCc1ccccc1OC do in these assays?
Vaccinia Venus: -22%; Vaccinia mCherry: -22%; FMDV antiviral: 28µM*

What do the screens show for `CC(=O)N1CCN(C2=Nc3cccc4cccc2c34)CC1`?
LASV entry inh: 27%; Vaccinia Venus: 8%; MARV entry inh: -11%; HCV inh: 11µM*; Vaccinia mCherry: 1%

How did CCOC(=O)c1sc2nc(CC(=O)OC)nc(N3CCN(c4ccc(OC)cc4)CC3)c2c1C do in these assays?
LASV entry inh: -11%; Vaccinia Venus: 2%; MARV entry inh: inconclusive; HCV inh: inconclusive; Vaccinia mCherry: -8%; FMDV antiviral: inconclusive

Results for COc1cccc(C(=O)NCC(c2ccc(N(C)C)cc2)N2CCc3ccccc32)c1OC (centres undefined) ?
LASV entry inh: -12%[46.1 µM]; Vaccinia Venus: -10%; Vaccinia mCherry: -5%; FMDV antiviral: -1%

Results for c1ccc2c(-c3[nH]ncc3CNCCCn3ncc4ccccc43)cccc2c1 ?
LASV entry inh: inconclusive; Vaccinia Venus: -14%; MARV entry inh: inconclusive; HCV inh: 10µM*; Vaccinia mCherry: -25%; FMDV antiviral: inconclusive

What do the screens show for `CC(=O)[C@]1(O)Cc2c(O)c3c(c(O)c2[C@@H](O[C@H]2C[C@H](N)[C@H](O)[C@H](C)O2)C1)C(=O)c1c(O)cccc1C3=O`?
LASV entry inh: 0.16µM*; MARV entry inh: 0.056µM*

What do the screens show for `Brc1ccc(N/N=C(/N=Nc2nn[nH]n2)c2ccccc2)cc1`?
Vaccinia Venus: 13µM*; HCV inh: 5.6µM*; Vaccinia mCherry: inconclusive; FMDV antiviral: -23%

What do the screens show for `CC(C)OP(=O)(OC(C)C)C(Nc1cccc(C(=O)O)c1)c1ccccc1` (centres undefined)?
LASV entry inh: 8%; Vaccinia Venus: -18%; MARV entry inh: -5%[46.1 µM]; HCV inh: 0%; Vaccinia mCherry: -10%; FMDV antiviral: 8.9µM*

Results for COc1cc(NC(=O)NCC2CCN(Cc3ccccc3Cl)CC2)cc(OC)c1OC ?
LASV entry inh: 19%[46.1 µM]; Vaccinia Venus: -2%; MARV entry inh: inconclusive; HCV inh: -28%; Vaccinia mCherry: -8%; FMDV antiviral: -24%

How did COc1cccc(N2CCN(C(=O)C3CCC(CNS(=O)(=O)c4ccc(Br)s4)CC3)CC2)c1 (centres undefined) do in these assays?
LASV entry inh: 0%[46.1 µM]; Vaccinia Venus: -20%; MARV entry inh: -24%[46.1 µM]; Vaccinia mCherry: -29%; FMDV antiviral: 18µM*

What do the screens show for `Cc1ccc(-c2ccnc(-n3ncc(C(=O)NCCN4CCOCC4)c3C3CC3)n2)o1`?
Vaccinia Venus: -18%; Vaccinia mCherry: inactive; FMDV antiviral: -21%

How did CCc1cccc2c(C(=O)CN3C(=O)N(C)C4(CCCCC4)C3=O)c[nH]c12 do in these assays?
HCV inh: 7.1µM*; FMDV antiviral: -12%

Results for OC(C[n+]1ccccc1Cl)c1ccccc1 (centres undefined) ?
Vaccinia Venus: -9%; Vaccinia mCherry: 16%

What do the screens show for `O=[N+]([O-])c1ccc(/C=N/N=C/c2ccc([N+](=O)[O-])o2)o1`?
LASV entry inh: inconclusive; Vaccinia Venus: -9%; MARV entry inh: inconclusive; HCV inh: 4.5µM*; Vaccinia mCherry: -4%; FMDV antiviral: inconclusive

How did CCCNC(=O)c1cn(CC)c2cc(N3CCN(C(=O)c4ccco4)CC3)c(F)cc2c1=O do in these assays?
HCV inh: 10µM*; FMDV antiviral: 0%

How did CC(C)(C)c1cc(NC(=O)Nc2ccc(Cl)cc2Cl)no1 do in these assays?
LASV entry inh: 3%; Vaccinia Venus: 2%[7.34 µM]; MARV entry inh: inconclusive; HCV inh: inconclusive; Vaccinia mCherry: -10%[7.34 µM]; FMDV antiviral: 32%

Results for Cc1ccc2[nH]c(=O)c(CN(Cc3ccc4c(c3)OCO4)Cc3nnnn3C3CCCC3)cc2c1 ?
LASV entry inh: 3.5µM*; Vaccinia Venus: -8%; MARV entry inh: inconclusive; HCV inh: inconclusive; Vaccinia mCherry: -15%; FMDV antiviral: -19%

How did O=C(Nc1cccc2c1CCCC2)c1ccc(Cl)c([N+](=O)[O-])c1 do in these assays?
LASV entry inh: 0%; Vaccinia Venus: 4%; MARV entry inh: -7%; HCV inh: inconclusive; Vaccinia mCherry: 3%; FMDV antiviral: 25µM*

Results for CCC1CSC(=Nc2ccc(C)cc2)N1C(=O)CN1C(=O)NC2(CCCC2)C1=O (centres undefined) ?
LASV entry inh: 10µM*; Vaccinia Venus: inconclusive; MARV entry inh: inconclusive; Vaccinia mCherry: inconclusive; FMDV antiviral: 7%

How did O=C1NC(=S)NC1(c1ccccc1)c1ccccc1 do in these assays?
LASV entry inh: 5%; Vaccinia Venus: -8%; MARV entry inh: -5%; HCV inh: 6%; Vaccinia mCherry: -17%; FMDV antiviral: -20%

What do the screens show for `Cc1ccc(OCCn2c(=O)n(C)c3ccccc32)cc1`?
LASV entry inh: 6%; Vaccinia Venus: 1%; MARV entry inh: inconclusive; HCV inh: 11µM*; Vaccinia mCherry: -9%; FMDV antiviral: 47%

Compound activity: PubChem BioAssay, National Center for Advancing Translational Sciences (NCATS)
